Measured values taken from PubChem BioAssay AID2316 (Broad Institute, 2010).
Fewer than 10 of roughly 29,000 compounds were called active. Only a sample is shown. Values without a mark were called inactive. The rule behind the calls is not given here.

Assay: activators reversing PD-1 mediated T-cell inhibition, primary screen, luminescence, primary human CD4 T cells, PD-L1 beads (AID 2316);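 note: 0% = median vehicle wells and 100% = positive control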
Conditions: CellTiter-Glo 96 h, stronger effect = higher value

Row | SMILES | activation [%]
1 | COc1ccc(NC(=O)Nc2cccc3c2O[C@H](CN(C)C(=O)Nc2ccc(F)cc2)[C@@H](C)CN([C@@H](C)CO)C3=O)cc1 | 1.83
2 | COc1ccc(NC(=O)N(C)C[C@@H]2OCCCC[C@@H](C)Oc3ccc(NC(=O)NC4CCCCC4)cc3C(=O)N([C@H](C)CO)C[C@@H]2C)cc1 | 0.764
3 | CCOc1ccc(NC(=O)CSc2nccc(C)n2)cc1 | 1.48
4 | Cc1ccc(C)c(NC(=O)CSc2nc(C)nc3sc(C)c(C)c23)c1 | 0.586
5 | CC(C)(C)c1ccc(S(=O)(=O)NCC(=O)Nc2ccc(F)cc2)cc1 | -2.51
6 | COC(=O)c1c(NC(=O)COc2ccc(C(C)C)c(C)c2)sc2c1CCC2 | 0.596
7 | O=S(=O)(c1ccccc1)c1nc(-c2ccccc2F)oc1NCc1cccnc1 | -0.501
8 | COc1ccccc1N(CC(=O)Nc1ccc(C(F)(F)F)cc1)S(C)(=O)=O | 0.0709
9 | C[C@@H]1CN([C@H](C)CO)C(=O)c2cccc(NC(=O)c3ccncc3)c2O[C@@H]1CN(C)C | 0.1
10 | Cc1ccc(S(=O)(=O)Nc2ccc3c(c2)CC(=O)N([C@H](C)CO)C[C@@H](C)[C@H](CN(C)S(=O)(=O)c2c(C)noc2C)O3)cc1 | 0.836
11 | O=C(NCc1ccccn1)C(=O)Nc1cccc(Cl)c1Cl | 2.26
12 | COC1OC(O)C(O)C12CC[C@@]1(O2)[C@H](C)C[C@H]2OC(=O)[C@@]3(C)CCC[C@]1(C)C23 (some centres not stated) | 0.449
13 | Cc1ccc(S(=O)(=O)CCC(=O)Nc2ccc(Cl)cc2)cc1 | 0.811
14 | Cc1ccc(C(=O)O)cc1S(=O)(=O)NCC1CCCO1 (configuration not stated) | -0.751
15 | COc1ccc(NC(=O)Nc2ccc3c(c2)CC(=O)N([C@@H](C)CO)C[C@H](C)[C@H](CN(C)C(=O)Nc2ccc4c(c2)OCO4)O3)cc1 | 0.0102
16 | COc1ccc2nc3c(nc2c1)C(=O)c1ccccc1C3=O | 0.69
17 | C[C@H](CO)N1C[C@H](C)[C@@H](CN(C)Cc2ccccc2)Oc2c(NC(=O)CCCCCC(=O)Nc3ccccc3N)cccc2C1=O | -2.46
18 | Cc1ccc(S(=O)(=O)N(C)C[C@H]2Oc3ccc(NC(=O)Cc4cn(C)c5ccccc45)cc3CC(=O)N([C@@H](C)CO)C[C@H]2C)cc1 | -0.47
19 | C/C=C(/C)C(=O)O[C@H]1CC(C)(C)C[C@H]2C3=CCC4[C@@]5(C)CC[C@H](O[C@@H]6O[C@H](C(=O)O)[C@@H](O[C@@H]7O[C@H](CO)[C@H](O)[C@H](O)[C@H]7O[C@@H]7O[C@H](CO)[C@@H](O)[C@H](O)[C@H]7O)[C@H](O)[C@H]6O[C@@H]6O[C@@H](C)[C@H](O)[C@@H](O)[C@H]6O)C(C)(C)C5CC[C@@]4(C)[C@]3(C)[C@@H](OC(C)=O)[C@@H](O)[C@@]12COC(C)=O (some centres not stated) | -14.9
20 | C[C@@H]1CCCCO[C@H](CN(C)Cc2ccncc2)[C@@H](C)CN([C@H](C)CO)C(=O)c2cc(NC(=O)CCCN(C)C)ccc2O1 | 0.961
21 | Cc1cc(C)c(C(=O)CSc2nc(C)cc(=O)[nH]2)c(C)c1 | 1.17

Row | SMILES | activation [%]
22 | CS(=O)(=O)N(CC(=O)N1CCOCC1)c1ccc2c3c(cccc13)CC2 | 0.857
23 | COc1cc(C2OC(c3cc(OC)c(OC)c(OC)c3)C(C)C2C)cc(OC)c1OC (configuration not stated) | 0.69
24 | Cc1noc(C)c1NC(=O)N(C)C[C@H]1Oc2ccc(NS(=O)(=O)c3ccc(F)cc3)cc2C(=O)N([C@@H](C)CO)C[C@H]1C | 2.2
25 | COc1ccc(NC(=O)N(C)C[C@H]2Oc3c(NC(=O)Nc4cccc5ccccc45)cccc3C(=O)N([C@@H](C)CO)C[C@H]2C)cc1 | 0.624
26 | CC(=O)Oc1ccc2occ(C(=O)c3cc4ccccc4o3)c2c1 | -0.284
27 | CS(=O)(=O)N(CC(=O)Nc1cc(C(F)(F)F)ccc1Cl)c1ccc(Br)cc1 | -0.295
28 | C[C@H]1CN([C@@H](C)CO)C(=O)c2cccc(NC(=O)C3CCOCC3)c2O[C@@H]1CN(C)C | 0.0381
29 | C[C@@H]1CN([C@@H](C)CO)C(=O)Cc2cc(NC(=O)CCCCCC(=O)Nc3ccccc3N)ccc2O[C@@H]1CN(C)C(=O)NC1CCCCC1 | 0.434
30 | C[C@@H]1CN([C@H](C)CO)C(=O)c2cc(NC(=O)Nc3ccc4c(c3)OCO4)ccc2O[C@H]1CN(C)C(=O)Nc1ccccc1 | 0.77
31 | Cn1nc(C(=O)O)c2ccccc2c1=O | -0.137
32 | COc1ccc(S(=O)(=O)N(C)CC(=O)Nc2cccc(C(F)(F)F)c2)cc1OC | -1.43
33 | CCCCCC(O)c1cccc(OCc2ccc3ccccc3n2)c1 (configuration not stated) | 5.54
34 | C[C@H]1CN([C@@H](C)CO)C(=O)c2cccc(NC(=O)c3ccncc3)c2O[C@H]1CN(C)C | 2.81
35 | O=C(O)C1CC=CCC1C(=O)Nc1ccc(C(=O)N2CCCCC2)c(Cl)c1 (configuration not stated) | 2.23
36 | Cc1ccc(S(=O)(=O)N(C)C[C@@H]2Oc3c(NC(=O)C4CCCCC4)cccc3C(=O)N([C@H](C)CO)C[C@H]2C)cc1 | 1.48
37 | Cc1ccc(S(=O)(=O)Nc2ccc3c(c2)C(=O)N([C@H](C)CO)C[C@H](C)[C@@H](CN(C)S(=O)(=O)c2cccs2)O3)cc1 | -1.04
38 | CC(C)CSc1nnc(CSCc2nc(-c3ccc(Cl)cc3)cs2)n1C | 1.7
39 | CS(=O)(=O)N(CC(=O)Nc1ccc(F)c(Cl)c1)C1CCCCC1 | 0.469
40 | CC(C)NC(=O)N(C)C[C@@H]1Oc2ccc(NS(=O)(=O)c3ccccc3)cc2C(=O)N([C@@H](C)CO)C[C@H]1C | 1.49
41 | C[C@H]1CN([C@@H](C)CO)C(=O)Cc2cc(NC(=O)CCCCCC(=O)Nc3ccccc3N)ccc2O[C@H]1CN(C)C(=O)Nc1ccc(F)cc1 | 0.894
42 | Cc1noc(C)c1S(=O)(=O)N(C)C[C@@H]1Oc2c(NS(=O)(=O)c3cn(C)cn3)cccc2C(=O)N([C@H](C)CO)C[C@@H]1C | 1.65
